# FLuc modulator: firefly luciferase modulation, counter-screen for miR-21 project; P08659; purified FLuc, Km substrates, luminescence inhibition; Potency, µM (top dose mostly 57.5 µM), without a hit: at the highest dose activity change, negative = inhibition, actives largely listed as inhibitors; 360,000 compounds, 6.9% hits;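 also: plate controls were vehicle for no effect and reference inhibitor for full effect; nearly all actives have a fitted effect of over 55% in size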
# Target sequence (P08659 whole entry, looked up): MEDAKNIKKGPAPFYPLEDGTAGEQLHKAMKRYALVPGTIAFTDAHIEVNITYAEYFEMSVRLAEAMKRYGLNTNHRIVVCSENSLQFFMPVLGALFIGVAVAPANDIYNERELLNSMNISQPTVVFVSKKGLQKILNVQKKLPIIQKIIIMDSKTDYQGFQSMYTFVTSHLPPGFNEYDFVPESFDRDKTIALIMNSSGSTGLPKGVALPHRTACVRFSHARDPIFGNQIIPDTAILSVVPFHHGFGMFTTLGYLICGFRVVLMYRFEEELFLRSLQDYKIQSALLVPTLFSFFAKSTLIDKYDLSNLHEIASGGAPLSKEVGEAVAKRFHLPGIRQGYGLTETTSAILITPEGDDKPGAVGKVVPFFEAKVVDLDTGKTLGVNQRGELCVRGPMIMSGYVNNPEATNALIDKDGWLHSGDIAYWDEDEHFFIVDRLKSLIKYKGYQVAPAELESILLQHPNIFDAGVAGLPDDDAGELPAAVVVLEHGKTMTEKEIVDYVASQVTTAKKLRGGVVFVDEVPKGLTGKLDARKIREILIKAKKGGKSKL
#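 Biochemical qHTS of compounds, final roughly 60 µM downward over six points, against 10 nM purified firefly luciferase using Km concentrations of substrates (10 uM D-luciferin, 10 uM ATP) in Tris acetate pH 7.5 buffer; luminescence output.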
# NPC1 prom act: NPC1 promoter activation; Huh7 NPC1 promoter luciferase reporter, 24 h; Potency, µM (titrated, usually from 9.22 µM), for the others: at the highest dose activation, most hits filed as activators; 320,000 compounds, 2.4% hits; also: % of control where 0% means no effect; nearly all actives have a fitted effect of over 60% in size
#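 Luminescence read-out of NPC1 promoter-driven luciferase in stably transfected Huh7 cells; compounds delivered in DMSO and left 24 h at 37C, 5% CO2, qHTS titration format.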
# SMN2 splice enh: enhancers of SMN2 splice variant expression; HEK293 SMN2-luciferase splicing reporter, luminescence, 30-36 h; Potency, µM (series often up to 46.1 µM), without a hit: at the top dose activity change, positive = activation, usual class: activators; 210,000 compounds, 2.8% hits; also: % of control where 0% means no effect; nearly all actives have a fitted effect of over 55% in size
#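 HEK293 cells carry an SMN2 […]–luciferase reporter in which exon 7 inclusion puts luciferase in frame. Cells were plated 10-12 h before compound addition, then incubated 30-36 h at 37C. ONE-Glo luminescence was read; sodium butyrate at 4.5 mM final served as control.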
# ELG1 genotox: genotoxicity induction in ELG1-luciferase HEK293T cells; HEK293T ELG1-luciferase reporter, luminescence, 16 h; Potency, µM (titrated, usually from 46 µM), inactives show at the top dose activity change, positive = activation, most hits filed as activators; 330,000 compounds, 1.3% hits; AID 504466; also: % of control where 0% means no effect; nearly all actives have a fitted effect of over 60% in size
#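 Reporter readout depends on ELG1 protein level, which increases with genetic stress. After 16 hr compound exposure at 37 °C, luciferase activity was quantified using ONE-Glo.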
# Rab9 promoter act: Rab9 promoter activation | Potency, µM (series often up to 9.22 µM), for the others: at the top dose activation, negative = inhibition, actives largely listed as activators | Huh7 Rab9 promoter-luciferase reporter, luminescence, 24 h | 320,000 compounds, 2.8% hits; also: % of control where 0% means no effect; nearly all actives have a fitted effect of over 60% in size
#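 Steps: seed 1500 Huh7 Rab9-luc cells per well, rest 2 h at 37 °C; add compound in DMSO; incubate 24 h; add luciferase reagent, 10 min ambient; read luminescence.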
# ELG1 DNA repair: inhibitors of ELG1-dependent DNA repair in HEK293T cells. HEK293T ELG1-luciferase reporter, luminescence, 16 h; DNA damage induced by 5-fluorouridine. 330,000 compounds, 2.3% hits. Potency, µM (series often up to 46.1 µM), without a hit: at the highest dose activity change, negative = inhibition, actives largely listed as inhibitors; also: % is scaled to controls: 0 for no effect and ±100 for the full control effect; nearly all actives have a fitted effect of over 55% in size
#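 In this reporter screen, reduction of luminescence relative to DMSO vehicle indicated activity. Compounds and 5-fluorouridine were added together to 2,000 cells per well, incubated for 16 hr at 37 °C, then developed with ONE-Glo.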
# The depositor's hits bear a star; ? = inconclusive; · = no result given; [ ] = another dose, or the depositor's remark. Sampled rows, rich in hits. Any-hit rate of the full collection: about 9.2%. Calls follow the shape of the dose curve; as a rule, active = well fitted curve in the direction sought with a large enough effect; inconclusive = small, poorly fitted or top-dose-only effect, or another doubt; inactive = no such curve, though single readings can be large; an effect the other way counts as inactive or inconclusive. Potency is read from the fitted curve at half-maximal effect.
SMILES,FLuc modulator,NPC1 prom act,SMN2 splice enh,ELG1 genotox,Rab9 promoter act,ELG1 DNA repair
Cn1c(COc2ccc(F)cc2)nc2ccccc21,13µM*,2.5µM*,·,?,3.5µM*,?
[O-]/[N+](=C\c1cccc(Br)c1)c1ccccc1,24µM*,2%,27%,15%,19%,-2%
COc1ccc(CNC(=O)C(NC(C)=O)C(=O)Nc2ccc(C(C)C)cc2)cc1 (centres undefined),-1%,0%,-5%,11%,0%,12%
N/C(=N\OC(=O)CCCN1C(=O)c2ccccc2C1=O)c1ccccn1,-5%,0%,9%,0%,?,5%
CCCOc1ccc(/C(O)=C2\C(=O)C(=O)N(c3ccccn3)C2c2ccccc2F)cc1C (centres undefined),3%,-3%,·,-3%,0%,-12%
NC(=O)c1cc(S(=O)(=O)NCc2cccs2)cs1,-1%,1%,·,2%[9.26 µM],6%,?
CC(=O)N[C@@H](Cc1c[nH]c2ccccc12)C(=O)NCCc1ccc(S(N)(=O)=O)cc1,-3%,3%,·,-6%,10%[1.84 µM],6%
COC(=O)C(C)N1C(=O)S/C(=C/c2cc(C)n(C(C)C)c2C)C1=O (centres undefined),13µM*,1%,14%,?,3.2µM*,?
CNC(=O)c1ccc(NC(=O)c2ccc3c(=O)n4c(nc3c2)CCC4)cc1,-10%,-2%,·,0%,1%,23%
Cc1cccc(-n2ncc3c2CCCC3NC(=O)C2CCOCC2)c1C (centres undefined),-1%,-3%,·,-9%,-21%,?
COc1cc(-c2ccc3sc(-c4ccsc4)c(C#CCO)c3c2)cc(OC)c1OC,-10%,-4%,·,-11%,-7%,9.2µM*
C(=N\Nc1nc2ccccc2[nH]1)/c1ccc2c(c1)OCCO2,0.76µM*,?,·,?,1.4µM*,?
CC(C)=C[C@H]1[C@@H](COC(=O)c2ccccc2Cl)C1(C)C,·,·,-7%[9.22 µM],·,·,·
CN(C)c1ccc(/C=N/NC(=O)c2ccc(Cl)cc2)cc1,?,0%,-8%,6%,0%,7%
COc1ccc(CN2CCN(C(=O)C3CCC(CNS(=O)(=O)c4ccc(C)cc4)CC3)CC2)c(OC)c1OC (centres undefined),0%,-6%,-28%,-8%,-27%,12µM*
CCN1CCc2c(OCc3ccc(C(=O)OC)o3)cccc2C1=O,-4%,-3%,-3%,-5%,5%,-13%
Cc1ccc(N2CCN(S(=O)(=O)c3ccc4oc(=O)ccc4c3)CC2)c(C)c1,0%,2%,·,-8%,-6%,-1%
COc1ccc(-n2c(=O)c3sc4ccccc4c3n(CC(=O)N3CCCC3)c2=O)cc1,-2%,·,2%,·,·,·
c1ccc(Sc2ncnc3c2oc2ccccc23)cc1,8.5µM*,?,?,?,?,?
CCCCCCCCCCCC(CC1OC(=O)C1CCCCCC)OC(=O)C(CC(C)C)NC=O (centres undefined),·,·,2%,·,·,·
Cc1ccc(N(C)S(=O)(=O)c2cccc(C(=O)N(C)Cc3cnn(-c4ccccc4)c3)c2)cc1,0%,-7%,·,-8%,-5%,16µM*
CCN(C(=O)CCn1cnc2onc(-c3ccc(F)cc3)c2c1=O)c1ccc(OC)cc1,6%,·,·,·,·,·
Cc1ccc(NC(=O)CN2C(=O)CCn3nc(-c4cccn4C)cc32)c(Cl)c1,-6%,·,·,·,·,·
O=C1NN(c2ccccc2)C(=O)/C1=C\c1coc2ccc(O)cc2c1=O,?,-6%,·,2%,-3%,11%
CCOc1ncccc1C(=O)OCC(=O)Nc1cccc(C(C)=O)c1,-4%,5%,-4%,2%,-7%,-3%
SMILES,FLuc modulator,NPC1 prom act,SMN2 splice enh,ELG1 genotox,Rab9 promoter act,ELG1 DNA repair
CCOC(=O)COc1ccc(C)cc1C(=O)c1ccn2nc(-c3ccc(C)cc3)cc2n1,5%,·,-5%,·,·,·
Cc1ccsc1CN(C)C(=O)CN1C(=O)NC(c2ccccc2)(c2ccccc2)C1=O,·,-8%,·,-2%,0%,-10%
O=C(N/N=C/c1cccc(OC2CSC2)c1)c1ccccc1O,6.7µM*,10%,9%,2%,11%,?
COc1cccc(NC(=O)c2ncc(Cl)c(Cl)c2Cl)c1,5.4µM*,13%,26%,-3%,4%,?
C=CCc1cccc(/C=N/NC(=O)c2ccc3nc[nH]c3c2)c1O,17µM*,-42%,·,?,-49%,?
Fc1ccc(-c2nc3n(n2)Cc2ccccc2-3)cc1,0.6µM*,?,2.8µM*,0.41µM*,?,?
COc1ccccc1CCc1nnc(CCC(=O)N(C)Cc2cccc3cnccc23)o1,12µM*,4µM*,·,5%,2.8µM*,?
COc1ccc(Cl)cc1S(=O)(=O)N1CCN(C(=O)c2n[nH]c(=O)c3ccccc23)CC1,·,·,·,11%,·,?
Cc1ccc(COC(=O)c2ccc3ccccc3n2)cc1,15µM*,0%,·,2%,4%,-14%
O=C(Cc1ccccc1)NNC1=NS(=O)(=O)c2ccccc21,?,1%,·,2%,-10%,6%
COc1ccc(Cl)cc1NC(=O)Cn1cc(S(=O)(=O)Cc2cccc(Cl)c2)c2ccccc21,6%,·,·,·,·,·
CCCCC[C@H](O)/C=C/C=C\C/C=C\C=C\[C@@H](O)CCCC(=O)O,·,·,20%,·,·,·
O=C(Nc1ccc2nsnc2c1)N1CCCCC1,?,19%,14%,?,21%,?
O=C(Nc1nccs1)c1ccc(F)c(S(=O)(=O)N2CCOCC2)c1,-2%,1%,·,-10%,-1%,-29%
CCCCCC1=C2CNC(C)(C(=O)OC)C=C2C(C)C1=O (centres undefined),·,·,-14%,·,·,·
N/C(=N\OC(=O)c1ccccc1[N+](=O)[O-])c1cccnc1,?,16%,24%,?,22%,?
CCOc1ccc(C(=O)NC2=NCCS2)cc1,11µM*,1.1µM*,14µM*,?,0.5µM*,?
Cc1nc2c(C(=O)NCCc3ccccc3)cnn2c(C)c1Cc1c(F)cccc1Cl,-1%,·,·,·,·,·
CCOC(=O)c1cc(C#N)c(N2CCCNCC2)nc1C(F)(F)F,0%,-6%,·,-2%,-2%,3%
Cn1ccnc1SCC(=O)Nc1ccc2nc(SCC(=O)NC3CC3)sc2c1,19µM*,?,18%,13µM*,?,?
CC(=O)c1sc(NC(=O)c2ccccc2F)nc1C,4.8µM*,1.4µM*,3.2µM*,2.9µM*,0.45µM*,?
O=C(COc1ccc(F)cc1)Nc1ccc(Cl)c(-c2nc3ccccc3[nH]2)c1,-13%,·,·,·,·,·
COc1cccc(Nc2nc(-c3ccc(O)cc3)cs2)c1,15µM*,?,1%,?,10%,26%
